The full list was thinned out, with hits kept by preference.
CHX counter = counter-screen for Shiga toxin inhibitors: cycloheximide protein synthesis inhibition. cell reporter, cycloheximide protein synthesis inhibition counterscreen. max response, %. 300,000 compounds, 12% hits. AID 2314; in the data active means max response mostly above about 13%, no sharp cut-off; inactive means mostly below about 14%; further: read at 38.3 µM for the half of the compounds with a filed dose
Shiga inhibitor = Shiga toxin inhibition. Vero cells, Shiga toxin protein synthesis inhibition reporter. inhibition, % at 38.7 µM. 290,000 compounds, 9.2% hits. AID 2315; in the data active means inhibition mostly above about 28%, no sharp cut-off; inactive means mostly below about 43%
LmPK inhibitor = LmPK (Leishmania mexicana) enzyme inhibition | 290,000 compounds, 0.37% hits | AID 1721 | Q27686 | Potency, µM (series often up to 57.5 µM), hits mostly inhibitors | purified LmPK, Kinase-Glo ATP luminescence, 1 h
Target sequence (Q27686 whole entry, looked up): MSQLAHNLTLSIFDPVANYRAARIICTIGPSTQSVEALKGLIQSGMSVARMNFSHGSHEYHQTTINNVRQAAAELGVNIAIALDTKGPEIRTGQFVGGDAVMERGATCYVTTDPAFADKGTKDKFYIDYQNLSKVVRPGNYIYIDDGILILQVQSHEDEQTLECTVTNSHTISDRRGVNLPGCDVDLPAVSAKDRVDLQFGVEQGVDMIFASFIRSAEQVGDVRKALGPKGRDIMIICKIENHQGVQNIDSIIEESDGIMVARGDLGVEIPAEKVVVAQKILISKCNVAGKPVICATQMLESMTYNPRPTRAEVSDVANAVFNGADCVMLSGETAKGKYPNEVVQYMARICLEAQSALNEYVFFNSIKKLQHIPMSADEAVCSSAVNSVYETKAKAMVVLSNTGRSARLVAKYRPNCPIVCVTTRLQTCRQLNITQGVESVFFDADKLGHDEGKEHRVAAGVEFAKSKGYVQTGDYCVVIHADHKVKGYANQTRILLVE
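Screened at intermediate enzyme activity to detect both inhibitors and activators: LmPK at 0.1 nM, with a 0.5 nM enzyme column as activation reference. PEP 0.5 mM, ADP 0.1 mM; ATP detected by luminescence after 1 h.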
Sm TGR block = blocks Schistosoma mansoni thioredoxin glutathione reductase; Q962Y6; purified TGR, DTNB reduction, TNB absorbance 405 nm; Potency, µM (highest dose often 114 µM), hits mostly inhibitors; AID 485364; 360,000 compounds, 3% hits; further: nearly all actives have a fitted effect of over 60% in size
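First, TGR (20 nM dispensed) and NADPH were mixed with compound. Second, a 15 min room-temperature incubation followed. Third, further NADPH and then DTNB were added to start the reaction. Finally, TNB absorbance was monitored kinetically.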
FBPA Giardia inh = inhibitors of Giardia lamblia fructose-1,6-bisphosphate aldolase; A8B2U2; purified Giardia FBPA; Potency, µM (top dose mostly 59.6 µM), actives largely listed as inhibitors; 290,000 compounds, 0.71% hits; AID 2451; further: nearly all actives have a fitted effect of over 55% in size
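40 nM FBPA preincubated 10 min at RT with compound (up to 57.5 uM final), then substrate plus GAPDH/TPI/NAD/arsenate coupling and diaphorase/resazurin added. Fluorescence read after 20 min at RT, 525/598 nm.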
TbPYK inhibitor = blocks Trypanosoma brucei pyruvate kinase; Q57TT1; TbPYK enzyme, Kinase-Glo Plus ATP luminescence, 45 min; Potency, µM (doses to about 76.8 µM), hits mostly inhibitors; 410,000 compounds, 0.12% hits; AID 624173; further: nearly all actives have a fitted effect of over 50% in size
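Readout: single end-point luminescence (Kinase-Glo Plus, 10 min). Reaction conditions were TbPYK/substrate plus 130 uM ADP, 45 min at RT, pH 7.2 TEA buffer. No-enzyme wells served as controls, and data were normalized before concentration-response fitting.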
Numbers stand for hits; – = inactive; ? = inconclusive; · = not tested or not shown; [ ] = another dose, or the depositor's remark. Unless noted, the call rests on the fitted dose curve; in most records, active means well fitted curve in the direction sought with a large enough effect; inconclusive means small, poorly fitted or top-dose-only effect, or another doubt; inactive means no such curve, though single readings can be large; an effect the other way counts as inactive or inconclusive.

SMILES	CHX counter	Shiga inhibitor	LmPK inhibitor	Sm TGR block	FBPA Giardia inh	TbPYK inhibitor
O=C(Nc1ccc(Cl)cc1)N1CCC(c2nc(-c3cccs3)no2)CC1	24	49	–	–	–	–
COc1ccc(-c2n[nH]c(=S)n2-c2cc(OC)ccc2OC)cc1	–	–	3.5µM	–	–	2.8µM
O=S(=O)(Nc1ccc(F)c(C(F)(F)F)c1)c1ccc(N2CCCCS2(=O)=O)cc1	·	·	·	–	·	–
COCC(C)NC(=O)c1cc(-c2ccccc2OC)on1 (configuration not stated)	41	39	–	–	–	–
C=CCNC(=O)C1CC2Cn3c(nc4ccccc43)C2N1C (configuration not stated)	–	–	–	?	–	–
CCOc1ccccc1N(C)C(=O)c1c2c(nc3ccccc13)C(=O)N(C1CCCCC1)C2	·	·	·	–	·	–
CCc1nnc(NS(=O)(=O)c2ccc(NC(=O)/C=C/C(=O)O)cc2)s1	–	–	–	5.62µM	–	–
CC(=O)OCc1nc2sc3c(c2c(=O)[nH]1)CCCC3	–	–	–	–	–	–
Cc1cc(N=NC(=O)c2ccccc2O)c2ccccc2c1O	40	126	–	–	?	–
N#Cc1ccc(CS(=O)(=O)c2nnnn2C2CCCCC2)cc1	·	·	·	·	–	·
COc1ccc2c(C(=O)CN(C)C3CCCCC3)c[nH]c2c1	–	–	–	35µM	–	–
COc1ccccc1NCC(=O)c1ccc(Cl)cc1	–	–	–	–	–	–
Cc1ccccc1Cn1c(=O)n(-c2ccc(Cl)cc2)c(=O)c2c3c(sc21)CCCC3	·	·	·	–	·	–
COC(=O)C1=C(C)N(CCc2ccc(OC)c(OC)c2)C(=O)C1	–	–	–	–	–	–
Cc1ccc(-n2ncc3c(=O)n(CC(=O)N(C)C)cnc32)cc1	–	–	–	–	–	–
CC1(C)C(=O)C=C[C@@]2(C)C1C=C[C@@]1(C)C2CC[C@@]2(C)C(c3ccoc3)OC(=O)C3OC312 (some centres not stated)	·	·	·	·	–	·
CCOC(=O)C1CCCN(C(=O)CSc2ccccc2)C1 (configuration not stated)	43	64	–	–	–	–
CCc1ccc(C(C)NC(=S)NC2CCCCC2)cc1 (configuration not stated)	–	–	–	–	–	–
CCOc1ccc(S(=O)(=O)NCCSCc2ccco2)cc1	–	–	–	?	–	–
Cc1cc(C)cc(NS(=O)(=O)c2ccc(-c3cc(C)no3)cc2)c1	·	·	·	–	·	–
CCCCSc1nnc2c(n1)OC(C(=O)c1ccccc1)Nc1ccccc1-2 (configuration not stated)	15	–	–	–	–	·
Cc1cc(C)c(C(=O)NC2CCCc3c2cnn3-c2ccc(C)c(C)c2)c(=O)[nH]1 (configuration not stated)	27	–	–	–	·	–
Cc1cc(Nc2ccccc2O)nc(C)n1	·	·	·	–	·	–
[NH-]CCC([O-])=NC(Cc1cnc[nH]1)C(=O)[O-].[Zn+2] (configuration not stated)	·	·	·	·	·	–
O=S(=O)(c1ccc(N2CCCC2)cc1)C(F)(F)F	28	72	–	–	–	–
SMILES	CHX counter	Shiga inhibitor	LmPK inhibitor	Sm TGR block	FBPA Giardia inh	TbPYK inhibitor
COc1ccccc1NC(=O)CSc1nnc(-c2ccccn2)n1Cc1ccco1	–	–	–	40µM	–	–
O=C(/C=C/c1c(F)cccc1Cl)Nc1ccncc1	61	96	–	–	–	–
O=C(/C=C/c1ccc(O)cc1)c1ccc(NC2=C(N3CCCCC3)C(=O)c3ccccc3C2=O)cc1	59.3	159.6	–	25.1µM	?	–
COc1cc(/C=N/NC(=O)C2=NNC(=O)C2C)ccc1O (configuration not stated)	27	–	–	–	–	–
CCCCn1cc(S(=O)(=O)c2ccccc2)c(=O)c2cc(F)c(N3CCC(C)CC3)cc21	·	·	·	–	·	–
Cc1ccc(S(=O)(=O)Nc2ccc3c(c2)c(C(=O)OC(C)C)c(C)n3S(=O)(=O)c2ccc(C)cc2)cc1	·	·	·	–	·	–
Cc1ccc(-c2cc(C(=O)N/N=C/c3ccc(Cl)cc3)n[nH]2)o1	–	–	–	–	–	–
O=C(CCl)N(C1CCCC1)C1CCS(=O)(=O)C1 (configuration not stated)	–	–	–	16µM	–	–
COC(=O)c1ccccc1NC(=O)c1ccc(-c2ccccc2F)o1	–	–	–	–	–	–
O=C(CSCc1ccc(Cl)cc1)c1ccco1	20.7	–	–	–	–	·
CCn1cc(S(=O)(=O)c2ccc(C)cc2)c(=O)c2cc(F)c(N3CCCCCC3)cc21	·	·	·	–	·	–
Cc1cc(C)c(S(=O)(=O)Nc2ccccc2)c(C)c1	·	·	·	·	·	–
O=[N+]([O-])c1cccc(CN2C(COCc3ccccc3)CCC=CS2(=O)=O)c1 (configuration not stated)	38	82	·	·	–	·
CC(C)n1c(NCc2nc3ccccc3n2C)nc2ccccc21	–	–	–	–	–	–
COc1ccc(CCNC(=O)c2nnn(-c3ccccc3OC)c2N)cc1OC	–	–	–	–	–	–
O=C(CCc1nnc(CCCCc2ccccc2)o1)NCc1cccc(F)c1	–	–	–	–	–	–
COC(=O)CSc1nnc(SCc2ccc(Cl)cc2)s1	–	–	–	–	–	–
COc1ccc(S(=O)(=O)Nc2ccc3c(c2)OCCO3)cc1OC	23	65	–	–	–	–
CCOC(=O)c1c(Nc2ccccc2)nnc(-c2ccccc2)c1-c1ccccc1	·	·	·	–	·	–
COc1ccc(S(=O)(=O)Nc2cccc(C(C)=O)c2)cc1Br	–	–	–	·	–	–
Brc1ccc(-c2noc(CCc3ccccc3)n2)o1	17.0	84.0	–	–	–	–
Cc1ccccc1C(=O)Oc1ccc2ccc(O)cc2c1	59	·	–	–	–	–
CC(CC(=O)Nc1ncc([N+](=O)[O-])s1)c1ccccc1 (configuration not stated)	26	87	–	–	–	–
Cc1cc(NC(=O)c2ccc(-c3ccccc3F)o2)no1	79	186	–	–	–	–
COC(=O)c1ccc(OCCCCN(C)Cc2ccccc2)cc1	–	·	–	–	?	–
CCOC(=O)CN1C(=O)CN(c2ccc(C)cc2)C1=O	29	50	–	–	–	–
COc1cc(/C=N/n2nnnc2N)ccc1OC(C)=O	–	–	–	–	–	–
Cn1c(=O)c2c(SCC(=O)Nc3ccccc3C(F)(F)F)nc(C3CCCC3)nc2n(C)c1=O	·	·	·	–	·	–
Cc1ccc(SCCC(=O)NCCSCc2ccco2)cc1	–	–	–	?	–	–
CCOC(=O)CNS(=O)(=O)c1c(C)noc1C	–	–	–	25µM	–	–

Screening results deposited in PubChem by National Center for Advancing Translational Sciences (NCATS).
